From ChEMBL document CHEMBL3988442, “University of Dundee, Small-Polar-MMV Screening Library” (2021)
About 13,000 (27%) of roughly 48,000 compounds showed an effect of 50% or more. Some of the results follow.

system: Wolbachia pipientis; experiment: Anti-Wolbachia Cell-Based Screen; format: functional; parameters: scale not given: in the data most compounds retested in dose-response had high values; conditions: 5 µM

SMILES	Percent Effect [%]
CCN1Cc2nccn2CC(COCc2csc(C)n2)C1.O=C(O)C(F)(F)F.O=C(O)C(F)(F)F (stereo not given)	99.32
CN(C)S(=O)(=O)N1CCN(Cc2ccnc(N3CCCC3)n2)CC1	116.4
CCC(CO)N(Cc1cccc(-n2cccn2)c1)Cc1cccs1 (stereo not given)	3.193
Cc1cc(NC(=O)Nc2ccc3c(ccn3CCN(C)C)c2)n(C)n1	0.0592
Cc1nc(CN2CCC(CNC(=O)NCCC3CCC3)CC2)oc1C	-2e-14
CN(C)C(=O)[C@H]1C[C@@H]2CCN(Cc3ccoc3)C[C@@H]2O1.O=C(O)C(F)(F)F	113.2
O=C(c1ccccc1O)N1CCn2c(nnc2C(F)(F)F)C1	-8.527
NC(=O)c1cnc(NC(=O)CCc2ccco2)c(Cl)c1	-8.08
Cc1noc(C)c1CN(C)Cc1csc(-c2ccc(C(C)C)cc2)n1	-1.572
Cn1cccc1C(=O)N1CCO[C@@H]2CN(Cc3ccco3)C[C@@H]2C1	74.97
CN1CCO[C@@H]2CN(S(=O)(=O)c3ccc(F)cc3)CC[C@@H]2C1.O=C(O)C(F)(F)F	-6.683
CCCn1cc(NC(=O)Nc2ccc(F)c(C(=O)NC)c2)cn1	109.9
Cc1cc2nc(-c3cn(C4CCNCC4)nn3)[nH]c2cc1C	-3.563
Cc1cn2c(n1)CCC(NC(=O)CCC(F)(F)F)C2 (stereo not given)	10.47
COCCOc1ncccc1C(=O)Nc1ccc(-n2cncn2)c(F)c1	-9.189
Cc1nnc(CCNC(=O)C(c2ccc(F)cc2)N(C)C)[nH]1 (stereo not given)	15.69
COc1ccc(CCn2ccnc2-c2cc3n(n2)CCCNC3)cc1	-17.25
COc1ncc(-c2cc(NC3CCCC3)nc3[nH]ccc23)c(OC)n1	5.51
Cc1cc(NC(=O)C(C)N2CCN(c3nc(C)cs3)CC2)on1 (stereo not given)	1.656
CC(=O)N1CCCC(c2ccnc(Nc3cnccn3)n2)C1 (stereo not given)	113.3
CCCN(CCOC)C(=O)c1cc(Cn2c(C)nc3ccccc32)[nH]n1	142.8
CCc1cc(-c2ccnc3c2ccn3C)nc(N2CCOCC2)n1	67.54
CC(NC(N)=O)C(=O)NCc1cc(Br)ccc1F (stereo not given)	3.265
Cc1cc2c(=O)n3c(nc2s1)CCN(Cc1cnc(C(C)C)nc1)CC3	-3.495
Cc1ccc(NC(=O)[C@H]2C[C@H](C(=O)O)CN(CC3CC3)C2)cn1	109.3

SMILES	Percent Effect [%]
CN(CC(=O)NC1(C#N)CCCC1)C1CCCN(c2cccnn2)C1 (stereo not given)	1.351
CCCn1ncc(CN2CCCCC2CCCOC)c1C (stereo not given)	-0.2831
CC(=O)c1cccc(NC(=O)NCCc2nnc[nH]2)c1	-18
Cn1cc(C2CCCN2C(=O)CCCOc2ccc(F)cc2F)cn1 (stereo not given)	6.494
Cn1cnc(C(=O)N2CC3(CCN(S(=O)(=O)c4ccccc4)C3)C2)c1	-0.5352
CC(NC(=O)NCC1(N2CCCCC2)CCCCC1)c1nncn1C (stereo not given)	3.494
CCCNC(=O)Nc1ccc2c(c1)N(S(=O)(=O)CC)CC2	85.58
O=C(N1CCOCC1)N1C[C@H]2CC[C@@H]1CN(C1Cc3ccccc3C1)C2	12.43
CC(=O)N(Cc1ncc(C)o1)C1CCN(Cc2ccon2)C1 (stereo not given)	139.3
COCCNc1ccc(CNC(=O)C2COc3ccccc32)cc1 (stereo not given)	-1.749
NC(=O)c1nnn(-c2ccc(Cl)cc2)n1	106
CCc1n[nH]c(SCC(=O)N2C[C@@H]3CC[C@H](C2)N(CC=C(C)C)C3)n1	12.53
O=C(C[C@@H]1COC[C@H]2CN(C3CCCC3)C[C@@H]12)NCc1cccnc1.O=C(O)C(F)(F)F.O=C(O)C(F)(F)F	105.3
CCn1ncc2c1C(COC)CN(Cc1cnn(C)c1)C2 (stereo not given)	98.55
COC(=O)c1ccc(S(=O)(=O)N2CCCn3ncnc32)s1	103.1
Cc1nc(C(C)(C)NCc2ncc(C(C)C)o2)sc1C	0.4552
Cc1ccc(CN(C(=O)NCC(c2cccs2)N(C)C)C2CC2)o1 (stereo not given)	16.5
CNC(=O)C1CCC2(CCN(c3ncc(C)cn3)CC2)CO1 (stereo not given)	-6.735
Cc1ccc(C(=O)NCCNC(=O)c2cncnc2C(C)C)cc1F	15.15
Cc1ccccc1C(NC(=O)CNC(=O)c1ccoc1C)C(C)C (stereo not given)	-4.038
Cc1ccc(C)c(C(=O)CN2C(=O)c3ccccc3CS2(=O)=O)c1	-17.22
Cc1nc2cc(C(=O)N(CCC#N)CCC#N)ccc2n1C	-0.9305
O=C(C1CCCOC1)N1CCCCc2ccccc21 (stereo not given)	-3.66
CC(=O)N1[C@H](Cn2cncn2)C[C@@H]2CN(Cc3nccs3)CC[C@@H]21	4.372
Cc1cc(C)c(CNC(=O)N2CCCC2c2cc(C)on2)c(=O)[nH]1 (stereo not given)	104.6

SMILES	Percent Effect [%]
COCC(=O)N1CCc2nc(C)nc(NC(C)C)c2CC1	69.97
CCNC(=O)C(C)Oc1ccc(N(C)S(C)(=O)=O)cc1 (stereo not given)	35.45
Cc1nc(CN2CCCC(NCc3cccc4ccccc34)C2)no1 (stereo not given)	107.2
CCc1c(C)nn(CCNC(=O)C2CCCN(C(=O)N(C)C)C2)c1C (stereo not given)	-3.279
O=C1CCC(C(=O)NCc2nn(-c3ccccc3)c3c2CCC3)CN1 (stereo not given)	1.199
O=C(O)c1cc(-c2ccoc2)cc(S(=O)(=O)N2CCSCC2)c1	11.83
O=C(NCCOc1ccc2c(c1)OCO2)N1CCCC(CO)C1 (stereo not given)	85.49
CC(C)Oc1ccccc1CNC(=O)N(C)CC(F)F	-6.331
Cc1nc(C)n(CC2CCCCN2c2ncnc3ccsc23)n1 (stereo not given)	109.8
CNC(=O)c1cn2cc(-c3cccc(Cl)c3)n(CC=C(C)C)c(=O)c2n1	3.943
Cc1c(Cl)ccc2ccc(NC(CO)CO)nc12	-19.83
CSCc1cc(F)ccc1CNCc1ncc[nH]1	108.7
FC(F)(F)CCc1ccnc(N2CCN(CCc3ccncc3)CC2)n1	-22.6
CC(=O)NCCC(=O)NCC1(c2c(F)cccc2F)CCCC1	8.916
CC1CCc2nc(O)c(C(=O)NCc3ccccc3F)cc2C1 (stereo not given)	-2.667
CNC(=O)c1cccc(CCNS(C)(=O)=O)c1	-1.562
CCNC(=O)NC(=O)CNc1cc(C(=O)OC)cc(C(F)(F)F)c1	-3.63
COc1cc(C)c(C(C)Nc2ncc(C(N)=O)cc2Cl)cc1OC (stereo not given)	-11.51
O=C(NCCN1CCCC1)c1nc2c(o1)CN(C(=O)c1cccnc1)C2.O=C(O)C(F)(F)F.O=C(O)C(F)(F)F	-5.766
Cc1cccc(NC(=O)N2CCOCC(CN(C)C)C2)c1C (stereo not given)	-12.45
Cn1cccc1C(O)CNS(=O)(=O)Cc1ccccc1 (stereo not given)	-5.113
Cc1nnsc1C(=O)N1CC[C@H](c2ccccc2)[C@@H]2[C@H]1CCCCN2C	109
CC(=O)NCCCSC1CCCN(c2ccccc2F)C1=O (stereo not given)	-23.33
COCCNc1nnc(-c2ccccn2)s1	158.8
O=C(O)C(F)(F)F.O=C1[C@H]2CN(S(=O)(=O)C3CC3)C[C@H]2CN1Cc1cccnc1	124.6

SMILES	Percent Effect [%]
Cc1cc(CN(C)Cc2ncc(-c3cccs3)o2)no1	-12.35
Cc1noc(C)c1CN(C)C(=O)C1(NS(C)(=O)=O)CCCCC1	-10.96
CN(C)Cc1nnc(C2CCN(c3nccc(N)n3)CC2)n1C1CC1	9.294
CSc1ccc(CNc2ccccc2CN2CCC(O)CC2)cc1	-4.512
Cc1ccc(C(=O)NCCC2CCN(C)CC2)cc1N(C)S(C)(=O)=O	-13.52
COCCNC(=O)[C@H]1CC[C@@H]2[C@@H](CCN2S(C)(=O)=O)O1	-5.573
COc1ccccc1CN1CCCC2(Cc3ccccc3CNC2=O)C1 (stereo not given)	121.9
CCc1ccc(CN(CC)Cc2ccc(S(=O)(=O)NC)cc2)cc1	-10.93
Cc1cn2nc(N3CCCC3C(=O)N3CCN(C)CC3)sc2n1 (stereo not given)	-72.4
CCn1ncc(S(=O)(=O)N[C@@H]2CC[C@@H](n3ccnc3C)[C@@H]2O)c1C	115.7
Cc1ccc(CN2CCOCC3(C2)CN(c2ccc(C)s2)C(=O)CO3)o1.O=C(O)C(F)(F)F (stereo not given)	3.651
CC(C1CCN(Cc2ccc(OC(F)F)cc2)CC1)N1CCOCC1 (stereo not given)	6.94
N#Cc1cccc(N2CCC(CO)(CCc3ccccc3)CC2)n1	-13.62
O=C(CC1CC1)N(Cc1cccnc1)CC1CCN(C2CCCC2)CC1	-16.06
Cc1cnccc1-c1cnn(CCNC(=O)C(C)(C)C)c1C1CC1.Cl	128.5
CCOC1CCCN(C(=O)c2sccc2-n2cnnn2)C1 (stereo not given)	-3.669
CN(Cc1ccc(Cl)s1)C(=O)NCc1nnc2n1CCC2	3.09
COc1cc(C2CC(=O)Oc3cc(C)[nH]c(=O)c32)ccc1OC(F)F (stereo not given)	2.33
COc1ccc(-n2cnnc2SCCC#N)cn1	-2.783
O=C(CCCc1ccccn1)N1CCC(n2cccc2)CC1	17.05
NC(=O)CN1CCC(C(=O)NCc2nc(-c3ccc(F)cc3)cs2)CC1	0.3881
O=C(O)C(F)(F)F.O=C(c1cnoc1)N1CCC[C@]2(C[C@H](Oc3ncccc3F)CO2)C1	-8.736
Cc1c(F)cccc1S(=O)(=O)NCC(C)(C)CC(C)O (stereo not given)	-11.41
O=C(CN1C(=O)CCCc2sccc21)NC1CCc2nccn2C1 (stereo not given)	-8.511
Cc1cc(C)c2c(c1)C(NCc1nnc3n1CCC3)CCCO2 (stereo not given)	-14.27
